# Measured values reported in PubChem BioAssay.
# Active and inactive are the calls of the source.
# How the values were obtained:
# [1] = optical density shifts of acrAB sulA E. coli – strain DRC41, OD650, 48 h, E. coli filamentation inducer project, primary screen (AID 1152); settings: higher = more signal, called active from +8 up or from −8 down;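 further: E. coli MC1000 strain DRC41 lacking acrAB efflux pump and sulA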
# [2] = probe aLefty1 binding on compound microarray – biochemical, small-molecule microarray, 635/667 nm fluorescence, primary screen (AID 1153); settings: higher = more signal;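 further: score merges spot fluorescence with signal-to-noise ratio from the scanned slide images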
# [3] = plasmodial surface anion channel blockers, osmotic lysis – cell-based, P. falciparum Indochina, OD700, 1 h, primary screen (AID 1154); settings: P. falciparum Indochina infected RBC osmotic lysis, higher = more signal, called active from +8 up or from −8 down
# [4] = plasmodial surface anion channel blockers, osmotic lysis – cell-based, P. falciparum Indochina, OD700, 2 h, primary screen (AID 1155);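 further: lysis reports solute entry through the parasite surface anion channel PSAC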; settings: P. falciparum Indochina infected erythrocytes, higher = more signal, called active from +8 up or from −8 down
# [5] = changes in parasitized red cell lysis, either direction – P. falciparum Indochina, OD700, 3 h, PSAC antagonist project, primary screen (AID 1156); settings: P. falciparum-infected erythrocytes, osmotic lysis, higher = more signal, called active from +8 up or from −8 down
# [6] = plasmodial surface anion channel blockers, osmotic lysis – cell-based, P. falciparum Indochina, OD700, 18 h, primary screen (AID 1157); settings: P. falciparum Indochina infected erythrocytes, osmotic lysis OD700, 18 h; higher = more signal, called active from +8 up or from −8 down
# [7] = S6 kinase pathway phospho-S6 level changes – cell-based, A549, cytoblot, luminescence, serum-stimulated, primary screen (AID 1158); settings: 5 h, higher = more signal;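 further: serum-stimulated A549 lung adenocarcinoma cells; signal is phosphorylated S6 detected by cytoblot immunostaining with HRP secondary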
# [8] = target: NADPH oxidase 2 (Homo sapiens) (UniProt P04839); assay: compounds shifting NOX2 Amplex Red fluorescence – cell-based, HEK293-NOX2, PMA-stimulated, NOX inhibitor project, primary screen (AID 1159); settings: 45 min, higher = more signal, called active from +8 up or from −8 down; further: test concentration not given here
# NADPH oxidase 2 (Homo sapiens), sequence (P04839 whole entry, looked up): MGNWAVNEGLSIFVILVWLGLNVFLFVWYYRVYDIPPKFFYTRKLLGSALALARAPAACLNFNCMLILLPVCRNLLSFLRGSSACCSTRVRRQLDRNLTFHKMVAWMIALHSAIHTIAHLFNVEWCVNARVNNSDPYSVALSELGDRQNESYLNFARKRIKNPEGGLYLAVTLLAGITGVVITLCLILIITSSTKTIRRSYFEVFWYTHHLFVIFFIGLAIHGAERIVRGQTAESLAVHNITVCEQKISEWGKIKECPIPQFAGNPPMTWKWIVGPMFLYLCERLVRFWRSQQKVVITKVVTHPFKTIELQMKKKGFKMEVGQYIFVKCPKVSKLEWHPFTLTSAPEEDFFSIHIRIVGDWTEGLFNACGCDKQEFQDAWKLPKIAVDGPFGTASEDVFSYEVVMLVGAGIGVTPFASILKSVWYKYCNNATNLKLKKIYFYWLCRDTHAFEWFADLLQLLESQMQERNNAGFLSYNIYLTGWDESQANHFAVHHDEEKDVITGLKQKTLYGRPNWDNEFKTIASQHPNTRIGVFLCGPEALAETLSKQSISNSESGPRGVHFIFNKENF
# [9] = target: NADPH oxidase 4 (Homo sapiens) (UniProt Q9NPH5); assay: compounds shifting NOX4 Amplex Red fluorescence – cell-based, HEK293-NOX4, tetracycline-induced, NOX inhibitor project, primary screen (AID 1160); settings: HEK293-NOX4, Amplex Red H2O2 fluorescence, 45 min; higher = more signal, called active from +8 up or from −8 down
# NADPH oxidase 4 (Homo sapiens), sequence (Q9NPH5 whole entry, looked up): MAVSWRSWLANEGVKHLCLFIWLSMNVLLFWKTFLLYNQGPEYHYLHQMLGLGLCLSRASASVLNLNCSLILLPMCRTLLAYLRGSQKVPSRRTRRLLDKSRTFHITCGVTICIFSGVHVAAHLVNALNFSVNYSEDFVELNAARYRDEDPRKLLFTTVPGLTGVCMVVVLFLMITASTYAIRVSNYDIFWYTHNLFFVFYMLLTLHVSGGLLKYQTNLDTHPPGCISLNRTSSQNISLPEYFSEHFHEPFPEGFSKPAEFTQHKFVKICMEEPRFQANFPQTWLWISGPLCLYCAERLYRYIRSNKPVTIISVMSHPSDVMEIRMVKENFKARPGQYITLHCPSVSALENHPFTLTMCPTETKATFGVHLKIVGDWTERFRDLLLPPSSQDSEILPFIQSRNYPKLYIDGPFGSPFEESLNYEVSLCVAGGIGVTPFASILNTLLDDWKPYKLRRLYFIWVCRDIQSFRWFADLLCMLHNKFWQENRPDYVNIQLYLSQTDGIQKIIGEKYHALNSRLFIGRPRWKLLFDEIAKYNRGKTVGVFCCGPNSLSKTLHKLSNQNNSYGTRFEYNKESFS
# [10] = target: NADPH oxidase 5 (Homo sapiens) (UniProt Q96PH1); assay: compounds shifting NOX5 Amplex Red fluorescence – cell-based, HEK293-NOX5, NOX inhibitor project, primary screen (AID 1161); settings: HEK293-NOX5, ionomycin, 45 min, higher = more signal
# NADPH oxidase 5 (Homo sapiens), sequence (Q96PH1 whole entry, looked up): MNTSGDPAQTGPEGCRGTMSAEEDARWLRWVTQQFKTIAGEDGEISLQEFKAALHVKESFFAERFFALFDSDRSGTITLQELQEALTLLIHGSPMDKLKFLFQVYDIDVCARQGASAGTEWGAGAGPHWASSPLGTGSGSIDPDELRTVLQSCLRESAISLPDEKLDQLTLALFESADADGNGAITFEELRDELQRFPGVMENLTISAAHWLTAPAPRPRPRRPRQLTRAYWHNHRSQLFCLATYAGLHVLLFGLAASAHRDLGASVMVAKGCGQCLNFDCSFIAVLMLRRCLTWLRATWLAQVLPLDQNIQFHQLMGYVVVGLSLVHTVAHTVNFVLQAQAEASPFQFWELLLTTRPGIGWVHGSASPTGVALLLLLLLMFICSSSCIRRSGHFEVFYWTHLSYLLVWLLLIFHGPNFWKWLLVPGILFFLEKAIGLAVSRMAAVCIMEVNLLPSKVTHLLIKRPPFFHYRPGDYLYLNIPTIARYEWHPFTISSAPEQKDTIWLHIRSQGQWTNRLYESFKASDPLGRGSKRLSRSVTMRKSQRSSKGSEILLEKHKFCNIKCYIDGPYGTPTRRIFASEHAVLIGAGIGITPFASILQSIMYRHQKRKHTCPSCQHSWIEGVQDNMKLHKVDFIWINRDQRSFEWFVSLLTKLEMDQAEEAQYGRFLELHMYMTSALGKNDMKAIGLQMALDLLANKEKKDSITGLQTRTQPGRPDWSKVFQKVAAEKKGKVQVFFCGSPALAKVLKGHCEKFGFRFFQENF
# [11] = compound effects on lung adenocarcinoma cell viability – A549, calcein-AM fluorescence, 48 h, basal, profiling panel (AID 1162); settings: higher = more signal; further: test concentration not given here
# [12] = compound effects on differentiated 3T3-L1 adipocyte viability – cell-based, 3T3-L1 adipocytes, calcein-AM fluorescence, 48 h, basal, profiling panel (AID 1163); settings: 3T3-L1 adipocytes viability, higher = more signal; further: test concentration not given here
# [13] = compound effects on hepatocellular carcinoma cell viability – HepG2, calcein-AM fluorescence, 48 h, basal, profiling panel (AID 1164); settings: higher = more signal; further: test concentration not given here
# [14] = compound effects on multiple myeloma cell viability – MM1S, calcein-AM fluorescence, 48 h, basal, profiling panel (AID 1165); settings: higher = more signal;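 further: viability of MM1S multiple myeloma cells under basal unstimulated conditions; test concentration not given here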
# [15] = calcein-AM signal in unstimulated myeloma cells – cell-based, calcein-AM fluorescence, 48 h, PK04 Diversity Set, profiling panel (AID 1166); settings: RPMI8226 myeloma viability, higher = more signal;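 further: cells grown under basal conditions without added stimulus; test concentration not given here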
# [16] = JC-1 mitochondrial signal, unstimulated HepG2 cells – cell-based, JC-1 fluorescence, 24 h, 100 nL compound, profiling panel (AID 1167); settings: HepG2 mitochondrial potential, higher = more signal; further: test concentration not given here
# [17] = JC-1 mitochondrial signal, unstimulated adipocytes – cell-based, JC-1 fluorescence, 3T3-L1 adipocytes, 24 h, 100 nL compound, profiling panel (AID 1168); settings: JC-1 mitochondrial fluorescence, higher = more signal, called active from +8 up or from −8 down; further: test concentration not given here
# [18] = JC-1 mitochondrial signal, unstimulated myeloma cells – cell-based, JC-1 fluorescence, RPMI8226, 24 h, 100 nL compound, profiling panel (AID 1169); settings: JC-1 mitochondrial potential fluorescence, higher = more signal; further: test concentration not given here
# [19] = JC-1 mitochondrial signal, unstimulated MM1S myeloma – cell-based, JC-1 fluorescence, 24 h, 100 nL compound, profiling panel (AID 1170); settings: MM1S mitochondrial potential, higher = more signal; further: test concentration not given here
# [20] = resazurin metabolic signal in A549 cells – cell-based, resazurin fluorescence, 24 h, PK04 Diversity Set, profiling panel (AID 1171); settings: A549 viability, higher = more signal, called active from +8 up or from −8 down; further: test concentration not given here
SMILES,z-score [1],composite z-score [2],z-score [3],z-score [4],z-score [5],z-score [6],z-score [7],z-score [8],z-score [9],z-score [10],z-score [11],z-score [12],z-score [13],z-score [14],z-score [15],z-score [16],z-score [17],z-score [18],z-score [19],z-score [20]
COC(=O)c1ccc(C#CC(NP(=O)(c2ccccc2)c2ccccc2)c2ccccc2)cc1 (stereo not given),-0.817 (inactive),0.0312,10.2 (active),1.16 (inactive),1.04 (inactive),0.936 (inactive),0.806,0.00908 (inactive),-0.556 (inactive),-4.46,-0.341,-0.0724,0.428,-3.15,-3.5,-0.798,-0.174 (inactive),-0.352,-1.3,-0.491 (inactive)
C=CCN1C(=O)[C@@]2(Cc3ccccc3)N=C(c3ccc(OCCCO)cc3)O[C@H]2c2ccccc21,0.0648 (inactive),0.48,33.3 (active),32 (active),2.61 (inactive),9.79 (active),-0.586,-1.87 (inactive),0.969 (inactive),0.0569,-1.38,1.56,-1.82,-2.95,-3.94,-2.07,1.58 (inactive),-1.11,-2.14,-1.36 (inactive)
CCCC=C(CCC)[C@@H](NC(=O)c1ccc(C(F)(F)F)cc1)c1ccccc1,-1.25 (inactive),0.718,0.666 (inactive),-0.96 (inactive),0.394 (inactive),-1.05 (inactive),1.47,-3.96 (inactive),-3.71 (inactive),-3.65,-0.842,0.0679,-1.59,-2.51,-2.58,-2.98,-0.208 (inactive),-0.601,-1.13,-0.396 (inactive)
C[C@]1(C(=O)NCc2ccccc2)c2ccccc2C(=O)N(Cc2cc(C(F)(F)F)cc(C(F)(F)F)c2)[C@H]1c1ccc(CO)cc1,2.32 (inactive),0.364,6.25 (inactive),1.11 (inactive),0.709 (inactive),0.448 (inactive),3.92,-1.35 (inactive),-1.03 (inactive),-1,0.0361,1.95,0.292,-0.951,-1.46,1.07,-0.122 (inactive),-0.155,-0.177,0.805 (inactive)
COc1ccc([Si](C)(C)[C@@H]2[C@@H](CCO)O[C@]3(C(=O)N(Cc4ccc(NC(=O)[C@H](C)O)cc4)c4ccccc43)[C@H]2C)cc1,1.12 (inactive),0.0378,31.4 (active),27.1 (active),1.58 (inactive),2.46 (inactive),0.597,0.535 (inactive),1.26 (inactive),0.648,-2.45,1.63,-2.43,-2.97,-2.49,-1.84,0.492 (inactive),-1.12,-0.492,-2.95 (inactive)
C=C(CCCC)C(=O)CC[C@@H](OC(=O)c1cccnc1)c1cccc(OCCO)c1,0.381 (inactive),-0.0954,26.7 (active),13.1 (active),1.28 (inactive),1.14 (inactive),-0.712,0.849 (inactive),0.849 (inactive),-1.41,1.17,0.977,-0.865,-3.38,-2.93,0.558,0.645 (inactive),-0.721,-1.68,0.468 (inactive)
COc1cc([C@@H]2N[C@H](C(=O)O)Cc3c2[nH]c2ccccc32)cc(OC)c1OC,0.441 (inactive),-0.324,0.604 (inactive),0.321 (inactive),0.665 (inactive),0.198 (inactive),0.172,2.14 (inactive),-0.0815 (inactive),-1.1,0.937,1.05,-0.793,-0.0434,0.407,-0.737,-0.135 (inactive),-0.663,0.639,0.455 (inactive)
C=C(CCCC)C(=O)CC[C@@H](OC(C)=O)c1ccccc1OCCO,0.377 (inactive),-0.145,4.13 (inactive),0.663 (inactive),-0.566 (inactive),0.7 (inactive),-0.0442,0.356 (inactive),-0.852 (inactive),-1.68,0.509,-0.0795,-0.54,-2.62,-1.67,-0.684,1.08 (inactive),-0.76,0.93,0.288 (inactive)
